Results from the OligoGym collection.

target: RYR2; experiment: pooled miR-30 sensor sort-seq; sequence = guide strand; conditions: shRNA
Also: reference of the scale not given here.

Row | Sequence | sensor-assay potency score (higher = more potent)
1 | TTTAGTAGCTTCTTTGTCTTTG | 0.401
2 | TAAATCACTGTTTCCATCCAGA | 0.11
3 | TATTCGAGACACATCTACCTTC | 0.298
4 | TAAGTTGTAATTGCGCTCCTGT | 0.62
5 | TTCAGTGTGAACATCATGGTGT | 0.656
6 | TTGCAGTCCACAACCAGCCAAA | -1.35
7 | TAGTACATAGTGAACTGCGATG | -0.997
8 | TTCACTTGAACTTCTCGTGGGG | 0.903
9 | TTTTATTGTAGAATTTTCGGAA | -0.252
10 | TTTTGTACTCGGTTCCACCTGA | 0.606

target: S100A11; experiment: as above; conditions: shRNA

Row | Sequence | sensor-assay potency score (higher = more potent)
11 | AAGCTTAGGAACTCTGTCTTGG | 0.352
12 | ATCTAGCTGACCATCACTGTTG | -0.625
13 | AGTGTAGTTATAACCATCCTTT | -1.48
14 | TATAACCATCCTTTCCAGCATA | -1.17
15 | TAGTTCTGTATTCATGAAGCTT | -0.971
16 | TCCAGTTTCTTCATCATGCGGT | -0.21
17 | AAATTCTGAGAAATCTAGCTGA | 0.4
18 | AATTCTGAGAAATCTAGCTGAC | -0.15
19 | TTGTGAAGGCAGCTAGTTCTGT | -0.251
20 | ATCCTTTCCAGCATACTTCTGG | -0.568
21 | TTCTGGTTCTTTGTGAAGGCAG | -0.487

target: S100A4; experiment: as above; conditions: shRNA

Row | Sequence | sensor-assay potency score (higher = more potent)
22 | TTCGTTACACATCATGGCGATG | -1.19
23 | TTTATTGAACTTGCTCAGCATC | -1.33
24 | TGACTTGTTGAGCTTGAACTTG | -1.01
25 | TTACACATCATGGCGATGCAGG | -0.526
26 | TGAGCTTGAACTTGTCACCCTC | 0.664
27 | TAGTTCTGACTTGTTGAGCTTG | -0.701
28 | TCAGCTTCTGGAAAGCAGCTTC | 0.395
29 | TTGAACTTGTCACCCTCTTTGC | -0.681
30 | TTGTTGAGCTTGAACTTGTCAC | -0.424
31 | TTGCTCAGCATCAAGCACGTGT | -0.253
32 | TTGAGCTTGAACTTGTCACCCT | 0.789
33 | TACTCTTGGAAGTCCACCTCGT | 0.392

target: S100P; experiment: as above; conditions: shRNA

Row | Sequence | sensor-assay potency score (higher = more potent)
34 | TAATCAGAGGTACATGAGCAGG | -1.43
35 | TTGCCAACAAACACTTTTGGGA | -0.0452
36 | TCCATTGGCGTCCAGGTCCTTG | -1.46
37 | TGTCTTTTCCACTCTGCAGGAA | -0.419
38 | TACATGAGCAGGCTCAGCCTAG | -0.833
39 | TGGTAGCTCCTTCTCCATCAGC | -1.75
40 | GAACTCACTGAAGTCCACCTGG | -0.698
